# Assay results taken from PubChem BioAssay AID1159524 (National Center for Advancing Translational Sciences (NCATS), 2015).
# The campaign covered roughly 410,000 compounds. About 5,100 (1.2%) were called active. Inconclusive results (about 8%) are left out. Calls follow the shape of the full dose curve; tested in HEK293T cells. Shown is part of a subset that was picked to be rich in actives. Where a call stands in place of a potency, no number is given.
# Assay: High Throughput Screening for Foot and Mouth Disease Virus Antivirals; also: read-out not given here; nearly all actives have a fitted effect of over 45% in size
# Conditions: FMDV antiviral cell-based qHTS; series mostly up to 57.9 µM
# Potency is read from the fitted curve at half-maximal effect.
row,Structure (SMILES),Potency
1,COc1ccc(NC(=O)N2CC3(CCN(C(C)=O)CC3)C2)cc1,inactive
2,CS(=O)(=O)Nc1cccc(-c2cncnc2Nc2ccccc2)c1,inactive
3,O=C1/C(=C\c2cccnc2)CN(Cc2ccccc2)C/C1=C\c1cccnc1,6.31 µM (active)
4,O=C(OCc1ccccc1F)c1ccc2c(c1)OCCO2,inactive
5,Cn1c(-c2sccc2OCc2cccc(C(F)(F)F)c2)n[nH]c1=S,inactive
6,COc1cccc(Cn2c(=O)c(C)nc3cnc(Oc4ccccc4)nc32)c1,inactive
7,CC(C)=CC1C(C(=O)O)C1(C)C (stereo not drawn),inactive
8,CCn1c(C(=O)Nc2cc(Cl)ccc2C)cc2sc(Cl)cc21,inactive
9,COc1ccc(NC(=O)CSc2nccn2C2CCCC2)cc1OC,inactive
10,CCOC(=O)c1cc2c(=O)n3ccccc3nc2n(CCCOC)c1=NC(=O)C(C)(C)Oc1ccc(Cl)cc1,inactive
11,CN(c1ccc2nc3ccccc3c(=O)n2n1)C1CCCCC1,20 µM (active)
12,CC(C)(CNC(=O)c1ccc(Cl)c(S(=O)(=O)N2CCc3ccccc3C2)c1)N1CCOCC1,12.6 µM (active)
13,COC(=O)[C@@H]1C[C@H](NC(=O)c2ccccc2C(F)(F)F)CN1Cc1cccc(O)c1,inactive
14,O=c1oc2ccccc2c(O)c1C(c1ccccc1O)c1c(O)c2ccccc2oc1=O,inactive
15,CCc1ccc(NC(=O)c2cnc3c(-c4ccccc4)c(C)nn3c2C)cc1,inactive
16,Cc1cc(C)cc(Oc2nc3c(C)cccn3c(=O)c2/C=C(\C#N)C(=O)NC2CCS(=O)(=O)C2)c1 (stereo not drawn),22.4 µM (active)
17,COc1cc(Cl)c(C)cc1Nc1nnc(-n2nc(C)cc2C)c2ccccc12,inactive
18,CC(=O)OC1C2CCC3C1(CC(O)[C@@]1(O)[C@@H](CC(O)C1(C)C)[C@]3(C)O)C[C@@]2(C)O (stereo partly drawn),inactive
19,COc1ccc(N2CCN(C3=NS(=O)(=O)C(c4cccc(Br)c4)=C3C)CC2)cc1,inactive
20,N#C/C(=C\c1ccccc1F)c1nc2ccccc2c(=O)[nH]1,inactive
21,COC(C[C@H](O)CC(=O)[C@@H](C)OCc1ccccc1)OC,inactive

row,Structure (SMILES),Potency
1,Cc1nnc2n1N=C(c1ccc3c(c1)NC(=O)CO3)CS2,inactive
2,COc1ccc(CCNS(=O)(=O)c2ccc(Cl)s2)cc1OC,inactive
3,COc1ccc(CNC(=O)/C(C#N)=C/c2cccc(OC)c2OC)cc1,22.4 µM (active)
4,CCCN(CCC)CCCNC(=O)Cn1cc2c(n1)-c1c(oc(C(=O)N3CCCC3)c1C)CC2,inactive
5,COc1ccc(OCCCn2c(C)nc3cc(C)c(C)cc32)cc1,inactive
6,Cc1cccc(N2CCN(C(=O)c3cnc(N4CCCC4)nc3C)CC2)c1C,inactive
7,Cc1cc(C(=O)CCl)c(C)n1CC1COc2ccccc2O1 (stereo not drawn),12.6 µM (active)
8,CCN1CCN(Cc2c(O)ccc3oc(C)c(C(=O)Nc4ccc(C)cc4C)c23)CC1,inactive
9,COc1ccc(CCNC(=O)c2ccc(CS(=O)(=O)c3ccc(Br)cc3)o2)cc1OC,31.6 µM (active)
10,Cc1cccc(-n2ncc(C(=O)N3CCN(c4ccc(Cl)cc4)CC3)c2C2CCN(C(=O)OC(C)(C)C)CC2)c1,inactive
11,Cc1ccc(CN2CCC(CNC(=O)c3cnn(-c4ccc(C)cc4)c3C3CCN(C(=O)OC(C)(C)C)CC3)CC2)cc1,inactive
12,Cc1cnc(C(=O)N2CCOc3ccc(CN4CCCC(C(=O)c5cccnc5)C4)cc3C2)[nH]1 (stereo not drawn),inactive
13,CCOC(=O)c1c(NC(=O)CCl)sc(C(=O)N(CC)CC)c1C,20 µM (active)
14,COc1ccc2c(c1OC)C(=O)OC2Nc1nc(-c2ccccc2)cs1 (stereo not drawn),15.8 µM (active)
15,O=C(CNC(=O)c1ccc(Br)o1)NCC1CCCO1 (stereo not drawn),inactive
16,CCOc1ccc(OCC)c(Nc2nc3ccccc3n3nnnc23)c1,inactive
17,COc1ccccc1CNC(=O)C(=O)NCC(c1cccs1)S(=O)(=O)c1cccs1 (stereo not drawn),inactive
18,Clc1ccc([C@@H]2C[C@H]3CC[C@@H]2N3)cn1,inactive
19,CSc1nc(Nc2ccc(F)cc2)cc(-c2ccccc2)n1,inactive
20,COc1cccc(C(=O)Nc2ccc(-c3cc(C(F)(F)F)nn3-c3ccccc3)cc2)c1,12.6 µM (active)
21,COc1ccc(CS(=O)/C(Cl)=C(/Cl)C(=O)Nc2ccc(OC)nc2)cc1 (stereo not drawn),5.62 µM (active)

row,Structure (SMILES),Potency
1,O=c1c(-c2ccc(F)c(F)c2)nc2cncnc2n1-c1ccccc1,inactive
2,COc1cc(/C=C/C2=CC(C)(C)NC(=S)N2)cc(OC)c1OC,inactive
3,COc1ccccc1CN1CC2(CCN(S(=O)(=O)c3ccccc3)CC2)C1,inactive
4,COc1ccccc1-c1nc(NCc2cccs2)c2ccccc2n1,inactive
5,Cc1ccc(-c2cn3c(n2)sc2cc(C(=O)NCCCc4ccccc4)ccc23)cc1,inactive
6,CCN(C(=O)Nc1cccc2ccccc12)c1ccccc1,inactive
7,CCOC(=O)CCP(=O)(O)C(O)(c1ccccc1)c1ccccc1,inactive
8,COc1ccccc1-c1cc(C(F)(F)F)nc(S(=O)(=O)CCCC(=O)Nc2cc(C)ccc2O)n1,inactive
9,Cc1ccc2nc(NC(=O)c3nc(SCc4ccccc4F)ncc3Cl)sc2c1,inactive
10,FC(F)(F)c1ccccc1-c1nc(-n2ccnc2)c2ccccc2n1,inactive
11,CCOC(=O)c1c(NC(=O)c2cc(-c3ccc(Cl)cc3)on2)sc2c1CCCC2,inactive
12,COc1ccccc1CNc1nc2ccc(Cl)cc2n2cnnc12,inactive
13,Cc1nn(Cc2ccc(F)cc2)c(C)c1NC(=O)c1noc2c1CCc1ccccc1-2,31.6 µM (active)
14,COc1ccccc1-c1cc(NCc2cccs2)ncn1,inactive
15,c1ccc(CNc2ncncc2-c2cccnc2)cc1,inactive
16,CCOC(=O)c1c(C)[nH]c(C)c1C(=O)COC(=O)/C=C/c1cccc([N+](=O)[O-])c1,inactive
17,CCOC(=O)C(=Cc1ccccc1)C(=O)c1ccccc1,8.91 µM (active)
18,O=c1c(O)c(-c2ccc(O)cc2)oc2ccccc12,inactive
19,Cc1cccc(N2CCN(C(=O)c3oc(=O)c4ccccc4c3-c3ccccc3)CC2)c1C,inactive
20,O=C(c1ccccc1Oc1ccccc1)N1CCN(c2ccc(F)cc2)CC1,inactive
21,C#CCCCCCCCCCCCCCCCC(=O)O,inactive
